From PubChem
Rab9 promoter act: activates the Rab9 promoter; 320,000 tested, 2.8% active; Huh7 Rab9 promoter-luciferase reporter, luminescence, 24 h; Potency, µM (highest dose often 9.22 µM), for the others: at the highest dose activation, negative = inhibition, hits mostly activators; AID 485297; also: % of control where 0% means no effect; nearly all actives have a fitted effect of over 60% in size
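Huh7 cells stably carrying a Rab9 promoter-luciferase reporter, 1500 cells per well in OP-MEM I with 10% FBS, treated with compound 24 hours at 37C. Luciferase activity read by luminescence after 10 minutes with Amplite reagent.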
FLuc modulator: firefly luciferase modulation, counter-screen for miR-21 project; 360,000 tested, 6.9% active; Potency, µM (series often up to 57.5 µM), for inactives: top-dose activity change, negative = inhibition, most hits filed as inhibitors; P08659; purified FLuc, Km substrates, luminescence inhibition;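 also: plate controls were vehicle for no effect and reference inhibitor for full effect; nearly all actives have a fitted effect of over 55% in size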
Target sequence (P08659 whole entry, looked up): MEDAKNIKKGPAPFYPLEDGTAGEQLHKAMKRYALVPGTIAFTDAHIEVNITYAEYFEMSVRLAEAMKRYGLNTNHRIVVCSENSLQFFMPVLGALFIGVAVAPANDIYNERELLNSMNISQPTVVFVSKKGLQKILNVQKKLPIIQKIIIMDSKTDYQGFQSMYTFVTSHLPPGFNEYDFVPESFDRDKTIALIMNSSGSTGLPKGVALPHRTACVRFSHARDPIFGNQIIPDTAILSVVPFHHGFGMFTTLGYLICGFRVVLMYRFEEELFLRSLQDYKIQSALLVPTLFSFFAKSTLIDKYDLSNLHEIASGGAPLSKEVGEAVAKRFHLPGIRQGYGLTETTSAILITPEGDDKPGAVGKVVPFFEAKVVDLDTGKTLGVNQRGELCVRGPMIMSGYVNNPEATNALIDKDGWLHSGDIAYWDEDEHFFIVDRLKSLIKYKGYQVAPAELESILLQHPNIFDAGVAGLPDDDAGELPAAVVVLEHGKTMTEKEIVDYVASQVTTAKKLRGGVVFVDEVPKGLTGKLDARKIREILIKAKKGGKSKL
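Purified P. pyralis luciferase (10nM final) with 10uM D-luciferin and 10uM ATP (Km levels) in 50mM Tris acetate pH 7.5, 10mM Mg acetate, 0.01% Tween-20, 0.05% BSA; qHTS 6-point titration, ~60 µM downward; luminescence read.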
Luc counter: blocks Kinase-Glo luciferase, a counter-screen artifact. Kinase-Glo luciferase, ATP luminescence, 8 min. Q27757. 200,000 tested, 0.28% active. Potency, µM (top dose mostly 38.3 µM), for inactives: at the highest dose activity change, negative = inhibition, usual class: inhibitors; also: % is scaled to controls: 0 for no effect and ±100 for the full control effect; nearly all actives have a fitted effect of over 60% in size
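Compound is pinned into ATP-containing buffer (10 uM ATP, imidazole pH 7.2, 7 mM MgCl2). Kinase-Glo luciferase reagent is then added. Light output is recorded following an 8-min room-temperature incubation.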
ELG1 genotox: induces genotoxicity in HEK293T cells with luciferase-tagged ELG1. HEK293T ELG1-luciferase reporter, luminescence, 16 h. Potency, µM (titrated, usually from 46 µM), for the others: top-dose activity change, positive = activation, hits mostly activators. 330,000 tested, 1.3% active; also: % of control where 0% means no effect; nearly all actives have a fitted effect of over 60% in size
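Genotoxic stress is detected as increased luminescence from luciferase-tagged ELG1 in HEK293T cells, measured with ONE-Glo after a 16 hr treatment at 37 °C.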
NPC1 promoter act: activators of NPC1 promoter; Potency, µM (doses to about 9.22 µM), for the others: at the top dose activation, most hits filed as activators; AID 485313; 320,000 tested, 2.4% active; Huh7 NPC1 promoter luciferase reporter, 24 h; also: % of control where 0% means no effect; nearly all actives have a fitted effect of over 60% in size
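NPC1 promoter–luciferase Huh7 cells; 24 h compound; luminescence.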
SMN2 splice up: SMN2 splice variant enhancement; HEK293 SMN2-luciferase splicing reporter, luminescence, 30-36 h; AID 1458; 210,000 tested, 2.8% active; Potency, µM (doses to about 46.1 µM), for the others: at the top dose activity change, positive = activation, actives largely listed as activators; also: % of control where 0% means no effect; nearly all actives have a fitted effect of over 55% in size
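qHTS luciferase splicing reporter: luminescence rises when SMN2 exon 7 is included in transfected HEK293 cells. Compound exposure lasted 30-36 h at 37C, with 4.5 mM final sodium butyrate as control, followed by a ONE-Glo read.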
* marks the source's active call; other numbers are inactive results; ? = inconclusive; nt = no result given; [ ] = remark or other dose. A selection: hits, their analogues and other compounds. The true share with any hit is near 7.3%. Calls follow the shape of the dose curve; as a rule, active = well fitted curve in the direction sought with a large enough effect; inconclusive = small, poorly fitted or top-dose-only effect, or another doubt; inactive = no such curve, though single readings can be large; an effect the other way counts as inactive or inconclusive. Potency is read from the fitted curve at half-maximal effect.

SMILES | Rab9 promoter act | FLuc modulator | Luc counter | ELG1 genotox | NPC1 promoter act | SMN2 splice up
COc1cc(Nc2ccccn2)cc(C(=O)Nc2cccc(C(F)(F)F)c2)c1 | -10% | ? | nt | -13% | 2% | nt
Cc1cccc(OCC(=O)Nc2cccc(C(=O)Nc3ccccc3C(=O)O)c2)c1 | -1% | ? | -1% | -2% | 1% | 18%
Cc1ccc(CC(=O)O/N=C(\N)c2ccccn2)cc1 | ? | 4.8µM* | nt | ? | 4.5µM* | nt
COc1ccc(C2=NNC(c3cc(Cl)cc4c3OCOC4)C2)c(O)c1 (centres undefined) | 0% | 13µM* | 0% | -4% | 0% | -67%
O=C(O)c1ccc2c(c1)C(=O)N([C@H](Cc1ccc(O)c(O)c1)C(=O)O)C2=O | 0% | ? | nt | nt | -1% | nt
Cc1ccc(NC(=O)CS(=O)(=O)c2nc(-c3ccc(C)cc3)cn2-c2ccc(C)cc2)cc1 | nt | ? | nt | nt | nt | 18µM*
CN(C)c1ccc(/C=N/Nc2nncc3ccccc23)cc1 | 0.32µM* | 0.43µM* | nt | 0.73µM* | 0.32µM* | nt
C[C@H](OP(=O)(O)O)[C@H](N)C(=O)O | nt | nt | -1%[7.66 µM] | nt | nt | -5%[9.22 µM]
Clc1ccc2c(NC3CCC(N4CCCCC4)CC3)ccnc2c1 (centres undefined) | nt | nt | 1%[7.66 µM] | nt | nt | -4%[9.22 µM]
Cc1cc(C)c2c(c1)c(C)cc1nnc(SCC(=O)c3ccccc3)n12 | nt | 4% | nt | nt | nt | nt
Oc1c(Cl)cc(C(c2cc(Cl)c(O)c(Cl)c2)C(c2cc(Cl)c(O)c(Cl)c2)c2cc(Cl)c(O)c(Cl)c2)cc1Cl | nt | nt | -1%[7.66 µM] | nt | nt | -31%[9.22 µM]
COc1cc2ncc(-c3ccccc3)nc2cc1OC | nt | nt | nt | nt | nt | 28µM*
N/C(=N\OC(=O)CC1CCCCC1)c1cccnc1 | -2% | 13µM* | 4% | 3% | -3% | -5%
CCC(=O)Nc1ccc2oc(-c3ccccc3Br)nc2c1 | 2µM* | 3µM* | 1% | ? | 1.8µM* | 10µM*
CCC(=O)Nc1nc2ccc(NC(C)=O)cc2s1 | ? | ? | 8% | ? | 24% | 18%
O=C(O)c1sc2cccc(Cl)c2c1Cl | 2% | 5.4µM* | -1% | -1% | 0% | nt
CSc1ccccc1OCc1cc(C(=O)NCc2ccc(C)s2)no1 | 20% | ? | nt | 2% | 20% | nt
O=C(Nc1ncc(Cc2cccc(Cl)c2)s1)C1CCCO1 (centres undefined) | ? | 19µM* | 0% | 15% | ? | 23%
O=C(CN(c1cc(C(F)(F)F)ccc1Cl)S(=O)(=O)c1ccccc1)NCCc1ccccc1 | nt | 0% | nt | nt | nt | -10%
CC(=O)N[C@@H](Cc1ccc(O)cc1)C(=O)N[C@H](C(=O)N[C@@H](C)C(=O)N[C@H](C#N)CC(=O)O)C(C)C | 2% | 1% | nt | nt | -1% | nt
CCOC(=O)N1CCN(C(=O)CSc2nnc(-c3ccc(C(C)(C)C)cc3)o2)CC1 | -1% | 3.4µM* | 5% | 0% | -1% | -12%
Cc1ccc(-n2cc(CNCCc3ncc(C)[nH]3)c(-c3ccc(F)cc3)n2)cc1 | -2% | 27µM* | -7% | 7% | -3% | -26%
CC(=O)c1cccc(NC(=S)NC(=O)c2ccc(Cl)cc2)c1 | ? | 13µM* | 1% | ? | ? | 16µM*
Nc1nc(SCC(=O)Nc2cccc(S(=O)(=O)N3CCCCCC3)c2)n[nH]1 | -1% | 17µM* | -1% | -1% | 2% | -10%
Clc1ccccc1Sc1cnc2ccccc2n1 | 14% | ? | -6% | 1% | 4% | -7%
SMILES | Rab9 promoter act | FLuc modulator | Luc counter | ELG1 genotox | NPC1 promoter act | SMN2 splice up
COc1ccc(NC(=O)Nc2ccc(N3CCOCC3)c3nonc23)c(OC)c1 | -3% | -1% | -3% | 6% | 0% | 7%
Cc1cc2c(s1)c(C#N)c(C(=O)NCc1ccccc1F)n2C | 17% | -2% | nt | nt | -2% | nt
COc1cc(/C=N/NC(=O)c2cc(-c3ccccc3)sc2N)cc(OC)c1OC | 0% | 4.8µM* | nt | -8% | 6% | nt
Cc1ccc(/C=C2\SC(=S)N(CC3CCCO3)C2=O)o1 (centres undefined) | ? | 21µM* | nt | 4% | 17% | nt
CN(C)S(=O)(=O)c1cccc(NC(=O)c2ccc3c(c2)OCCO3)c1 | ? | 9.5µM* | nt | 0% | 3.2µM* | nt
COCc1cc(C)nc(N/N=C/c2ccc(-c3ccc(Cl)cc3[N+](=O)[O-])o2)c1C#N | 4µM* | -10% | 0% | -1% | 0% | -3%
N#CCCN(C(=O)COC(=O)CNC(=O)c1ccc(-c2ccccc2)cc1)c1ccc(F)cc1 | 3% | 24µM* | nt | 2% | -7% | nt
O=C(Nc1ccc(F)cc1)Nc1ccc(N2CCOCC2)c2nonc12 | 2.2µM* | ? | -11% | ? | ? | ?
O=C(NCCc1ccc(Cl)cc1)Nc1cccc(Cl)c1 | -1% | ? | -1% | -11% | 0% | -22%
COC(=O)c1c(NC(=O)c2c(OC)cccc2OC)sc2c1CCCC2 | nt | ? | nt | nt | nt | 4%
CCCOc1cccc(-c2cc(C(=O)NN)c3ccccc3n2)c1 | 2% | 21µM* | -5% | -2% | 1% | -83%
Fc1ccc(N=C2NN=C(c3cc(F)ccc3F)CS2)cc1 | ? | 24µM* | -1% | -3% | 11% | 22µM*
Cc1cccc(-c2cc(NC(=O)c3ccccc3C)n(-c3ccccc3)n2)c1 | nt | 11µM* | nt | nt | nt | nt
c1ccc(-c2nnc(CN3CCN(c4ccccn4)CC3)o2)cc1 | nt | -7% | nt | nt | nt | -4%
CC(=O)O[C@@H]1C(CO[Si](C)(C)C(C)(C)C)=C(Br)C(=O)[C@@H]2O[C@]12C | nt | nt | -2% | nt | nt | -4%
O=C(NC1CCCC1)c1ccc(CSc2nc3cccnc3n2Cc2ccc(F)cc2)cc1 | nt | -8% | nt | nt | nt | nt
O=C(Nc1cccc(C(F)(F)F)c1)Nc1ccc2snnc2c1 | nt | -7% | nt | nt | nt | -27%
CCOC(=O)c1cn2nc(N3CCCCC3)ccc2n1 | 0.13µM* | 0.95µM* | nt | 0.58µM* | 0.32µM* | nt
CC(C)COc1cccc(-c2cc(C(=O)N/N=C/c3ccncc3)c3ccccc3n2)c1 | -3% | 0.95µM* | nt | -8% | -4% | nt
COc1ccc(S(=O)(=O)Nc2ccc(-c3ccc(N4CCCC4)nn3)cc2)cc1F | nt | -1% | nt | nt | nt | nt
COC(=O)CC1(c2ccc(OC)cc2)C(=O)c2ccccc2C1=O | 1% | 0% | nt | -1% | -3% | nt
O=C(CSc1nnc(NC(=O)c2ccco2)s1)Nc1cccc(F)c1 | ? | 6.7µM* | nt | ? | ? | nt
CC(/C=N/NC(=O)Cc1cccs1)=C\c1ccccc1 | 3.5µM* | 2.7µM* | -2% | ? | ? | nt
C=CCOC(=O)[C@H](O)[C@@H](O)C(=O)OCC=C | nt | nt | -1% | nt | nt | 10%
Cc1ccc(/C=C/C(=O)Nc2ccccc2C(N)=O)o1 | nt | 9.5µM* | nt | nt | nt | 11µM*
CCCNC(=O)c1cc(Cl)c(NC(=O)C2=CSCCO2)cc1OC | ? | 19µM* | nt | 17% | ? | nt
N/C(CC/C(N)=N/O)=N\O | nt | nt | -7%[7.66 µM] | nt | nt | -8%[9.22 µM]
